Compound activity (PubChem BioAssay)
TRHR enhancer: qHTS for Small Molecule Agonists and Allosteric Enhancers of Human TRH Receptor: Primary Screen for Enhancers; Thyrotropin-releasing hormone receptor (Homo sapiens), P34981; TRHR cells, fluo-8 calcium fluorescence, EC20 TRH enhancement; enhancement, % at 2 µM; hit rate 0.66% among 360,000; in the data active means enhancement above about 30%; further: 0% is about no effect
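TRHR-expressing cells loaded with fluo-8 calcium dye were read kinetically (ex 480/em 530) during compound addition, then stimulated with an EC20 of TRH (10 nM final). Enhancement of the Gq-mediated intracellular calcium response was scored.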
TRHR ag: qHTS for Small Molecule Agonists and Allosteric Enhancers of Human TRH Receptor: Primary Screen for Agonists. hit rate 0.18% among 360,000. AID 493084, 2011. TRHR cells, calcium flux fluo-8, FDSS agonist mode. activation, % at 2 µM. Thyrotropin-releasing hormone receptor (Homo sapiens), P34981; further: 0% is about no effect
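Fluo-8-loaded TRHR cells; 10 s baseline, compound added, kinetic Ca2+ fluorescence read 1/s, agonist mode.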
D1 ag: Allosteric Agonists of the Human D1 Dopamine Receptor: qHTS. D(1A) dopamine receptor (Homo sapiens), P21728. HEK293 T-REx D1 cells, calcium flux, agonist mode. activation, % at 2 µM. hit rate 1% among 360,000. AID 504660, 2011; further: 0% is about no effect
Target sequence (P21728 whole entry, looked up): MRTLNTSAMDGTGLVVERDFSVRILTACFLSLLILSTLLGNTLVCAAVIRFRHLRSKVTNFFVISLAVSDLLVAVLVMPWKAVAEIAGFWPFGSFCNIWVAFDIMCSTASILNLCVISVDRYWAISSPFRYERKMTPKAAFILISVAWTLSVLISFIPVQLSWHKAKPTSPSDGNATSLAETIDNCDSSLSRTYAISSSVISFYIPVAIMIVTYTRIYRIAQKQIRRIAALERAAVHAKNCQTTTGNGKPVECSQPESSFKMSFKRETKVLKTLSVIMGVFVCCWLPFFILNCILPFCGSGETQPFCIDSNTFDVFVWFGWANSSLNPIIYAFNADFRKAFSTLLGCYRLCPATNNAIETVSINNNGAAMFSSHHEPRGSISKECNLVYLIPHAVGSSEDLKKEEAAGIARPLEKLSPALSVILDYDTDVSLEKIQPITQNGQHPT
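Agonism was scored from calcium flux recorded over 180 s (1 read/s) after pintool compound addition, following a 10-cycle baseline. Cells were inducible force-coupled HEK293 TREx D1, plated overnight at 30 C and loaded with no-wash calcium dye.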
D1 PAM: Potentiators of Human D1 Dopamine Receptor: qHTS. D(1A) dopamine receptor (Homo sapiens), P21728. HEK293 TREx D1 cells, calcium flux, dopamine EC20 potentiation. potentiation, % at 10 µM. hit rate 0.036% among 360,000. AID 504651, 2011; in the data active means potentiation above about 30%; further: 0% is about no effect
D1 antag: Antagonist of Human D 1 Dopamine Receptor: qHTS; D(1A) dopamine receptor (Homo sapiens), P21728; hit rate 3.2% among 360,000; activity change, negative = inhibition, % at 10 µM; HEK293 TREx D1 cells, calcium flux, dopamine EC80; active compounds read low; in the data active means activity change below about -30%; further: on the % scale 0 is the no-effect control and ±100 the full control effect
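Tetracycline-induced HEK293 Trex D1 cells, force-coupled to calcium, dye-loaded; compounds added and read 180 s, then EC80 dopamine added and calcium flux tracked kinetically another 180 s.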
Epigenetic derep: Quantitative High-Throughput Screen for Regulators of Epigenetic Control | murine LDR cells, GFP reporter derepression, 30 h | Potency, µM (series often up to 53.9 µM), for inactives: at the top dose GFP activation, actives largely listed as activators | hit rate 0.2% among 280,000; active means well fitted activation curve with a large enough effect; inconclusive means small, poorly fitted or top-dose-only effect; further: potency means the concentration at half of the fitted maximal effect; % of control where 0% means no effect; nearly all actives have a fitted effect of over 60% in size
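In this reporter-derepression format, murine cells bearing a silenced integrated CMV-GFP locus incubate with test compound (30 h, 37 C), then are washed and imaged; fluorescent objects of 20–120 um count as induced cells.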
* marks the source's active call; other numbers are inactive results; ? = inconclusive; . = no result shown; ! = not confirmed by another sample; [ ] = another dose, or the depositor's remark. Rows were chosen to be rich in hits. Some 4.6% of all compounds tested hit in one or more screens of this group. Unless noted, no stated cut-off is given here; in the data, active means activation above about 30%; inactive means the rest.

SMILES	TRHR enhancer	TRHR ag	D1 ag	D1 PAM	D1 antag	Epigenetic derep
Cc1ccccc1NS(=O)(=O)c1ccc2[nH]c(=O)[nH]c2c1	30*	0	3	-3	-1	1%
COc1ccc(-c2csc3ncnc(Nc4ccc(OC)c(OC)c4)c23)cc1	-2	-1	4	2	7	-4%
Cc1cc(C)n(-c2ccc(C(=O)Nc3ccc(S(=O)(=O)NCc4ccco4)cc3)cc2)n1	1	-2	9	-6	-41*	-1%
Cc1cccc(C)c1NC(=S)N1CCOCC1	3	1	4	1	-5	0%
Cc1ccsc1/C=N/NC(=O)c1cc(-c2ccncc2)nc2ccccc12	36*	-1	2	-6	-1	1%
O=C(COC(=O)c1cccc(OC(F)F)c1)NC(=O)NC1CCCCC1	2	-1	43*	-3	-11	.
CN1CCCN(C(=O)CSc2ccccc2)CC1	31*	0	-2	-5	30	.
CC(C)C1COc2cc3oc(=O)ccc3cc2O1 (centres undefined)	.	.	.	.	.	-1%
CCC1=C2CC[C@H]3C(=O)NC(=O)[C@H]3[C@H]2[C@@]2(C)C(=NCCc3c[nH]c4ccccc34)OC(=O)N2C1=O	.	.	.	.	.	4%
COc1cccc(NC(=O)Nc2nc(SC)ns2)c1	3	3	20	-6	-15	.
CN(C)c1ccc(/C=C/c2ccncc2)cc1	1	19	14	-3	4	2%
O=[N+]([O-])c1cccnc1N1CCC(c2cc(-c3ccc(Cl)cc3)n[nH]2)CC1	-8	0	3	0	-33*	?
Cc1ccc(Oc2ccc(NC(=O)C3=CC=CN4CCS(=O)(=O)N=C34)cc2)cc1	-9	0	32*	-9	2	.
COc1ccc(OC)c(C(=O)CSc2nnc(-c3cccs3)n2C)c1	-2	0	27	2	3	-1%
Cc1cccc(-n2c(C)cc(/C=C3\NC(=O)NC3=O)c2C)c1	8	0	0	-8	-40*	-1%
O=C(N1CCOCC1)N1CCN(S(=O)(=O)c2ccc(Cl)cc2)C1	-1	0	2	-2	14	.
COc1cc(C)nc(-c2csc(C)n2)n1	31*	-1	1	0	-3	-2%
CCCN1CCN(c2ncnc3sc(C(=O)Nc4ccc(N(CC)CC)cc4C)c(C)c23)CC1	0	-2	0	2	2	-5%
Cc1ccc(Nc2nc(-c3c(C)nc4ccccn34)cs2)cc1	-9	-1	2	-6	-48*	0%
Cc1ccc(NC(=O)Nc2ccccc2CC[N+](=O)[O-])cc1	2	0	9	-7	-32*	0%
CN(C1CCCCC1)S(=O)(=O)c1ccc2c(c1)c(=O)c(C(=O)N1CCN(c3ccccc3)CC1)cn2C	2	0	1	0	-2	2%
O=C(COc1ccc(Cl)cc1)NCCc1csc(-c2ccc(F)cc2)n1	-6	0	5	-3	-19	0%
CCOC(=O)Oc1c(OC)cc(C(=O)O[C@H]2C[C@H]3CN4CCc5c([nH]c6cc(OC)ccc56)[C@@H]4C[C@H]3[C@@H](C(=O)OC)[C@@H]2OC)cc1OC	.	.	.	.	.	4%[16.9 µM]
CC1Cc2cc(/C(O)=C3/C(=O)C(=O)N(CCN4CCOCC4)C3c3ccc(C(C)C)cc3)ccc2O1 (centres undefined)	4	1	2	-8	1	1%
Cn1c(C(=O)Nc2cccc(Cl)c2)cc2c(=O)n(C)c3ccccc3c21	3	0	-1	1	7	4%
SMILES	TRHR enhancer	TRHR ag	D1 ag	D1 PAM	D1 antag	Epigenetic derep
O=C(CN1C(=O)NC2(CCCCCCC2)C1=O)Nc1ccc(Br)cc1	0	0	0	2	-40*	.
COc1ccc(NC(=O)c2nnn(Cc3ccc(Br)cc3F)c2N)c(OC)c1	4	12	34*	11	25	2%
O=C(NCC1(N2CCCCC2)CCCCC1)c1cccc(S(=O)(=O)Nc2ccc(F)cc2)c1	-5	1	5	-4	-38*	.
CC(C)C(=O)Nc1ccc(Sc2ccc(F)cc2)cc1	-3	1	11	-10	-50*	-1%
CCOC(=O)c1c(C)oc2nc(C)nc(NCCc3ccc(OC)c(OC)c3)c12	22	0	2	0	0	-1%
O=C(COC(=O)c1ccccc1C(=O)c1ccc(Cl)c([N+](=O)[O-])c1)NC1CCCCCC1	-2	-1	3	-5	-34*	0%
Cc1nn(C)c(Oc2ccc(Cl)cc2)c1C(=O)O	-5	0	1	-8	-33*	-9%
COc1ccccc1OC1OC2COC(c3ccco3)OC2C(O)C1NC(C)=O (centres undefined)	7	0	2	1	-2	-1%
COc1cc(CNCCNC(=O)c2nonc2N)ccc1OCc1ccc(Cl)cc1	2	2	69*	-4	-22	-6%
COc1ccc(S(=O)(=O)N(C)CC(=O)NC2CCCCC2)cc1Cl	-1	-1	1	2	-2	3%
COc1cc(/C=C2\C(=N)N3N=CSC3=NC2=O)ccc1OS(=O)(=O)c1ccccc1[N+](=O)[O-]	-4	0	4	-3	-30*	.
COc1ccc(OC)c(CNC(=O)Cn2nc(C)c3nn(-c4ccc(Cl)cc4)c(C)c3c2=O)c1	-7	-1	1	1	-13	-3%
COc1ccc(CNC(=O)CSc2ncc3c(n2)-c2ccc(Cl)cc2N(Cc2ccccc2)S3(=O)=O)cc1	10	-1	6	2	-5	16µM*
C=CC(C)(C)c1c2c(c(O)c3c(=O)c4ccc(O)c(O)c4oc13)C=CC(C)(C)O2	.	.	.	.	.	0%
Cc1ccc(-n2nc3c(c2NC(=O)c2ccc4c(c2)OCO4)CS(=O)C3)c(C)c1 (centres undefined)	-14	0	1	2	-52*	.
Cc1ccc(NC(=O)Cn2c(C)cc(C)c(C#N)c2=O)cc1	-4	0	1	0	6	-3%
Cc1ccc(C)c(NC(=O)Cn2c(=O)nc(-c3ccccc3)c3ccccc32)c1	-6	0	-2	1	-10	-5%
